mHTT-CaM PPI inh = inhibitors of human mutant huntingtin-calmodulin interaction; P42858; AlphaScreen His-mHTT/GST-CaM binding, luminescence; inhibition, % at 15 µM; hit rate 3.6% among 190,000; AID 1671202
Pf apPOL inh = Pf-apPOL DNA polymerase inhibition. inhibition, % at 10 µM. hit rate 0.25% among 210,000. Recombinant Pf-apPOL, molecular beacon fluorescence, 1.5 h
Each line names hits and unclear results; the compound was inactive in the other large screens. Only a selection was taken, and hits are over-represented in it overall. No stated cut-off is given here; in the data, active means inhibition above about 50%; inactive means the rest.

COc1cc(C=Nc2ccc(O)c(-c3nc4ccccc4s3)c2)ccc1O	mHTT-CaM PPI inh 79
COc1cc(Nc2ncc3c(n2)CCN(Cc2ccc(C)cc2)C3)cc(OC)c1	none
N#CC1=C(N)OC2=C(CC/C2=C\c2ccccc2)C1c1ccccc1 (centres undefined)	mHTT-CaM PPI inh 90
O=C(Nc1ccc(F)cc1)N1CCC2(CC1)Nc1cc(F)ccc1-n1cccc12	none
COc1ccccc1N1CCN(S(=O)(=O)c2ccc(OC)c([N+](=O)[O-])c2)CC1	none
Cc1cc(C)c2ccc(CO)nc2c1O	none
CCC(C)Nc1nc(-c2cc(OC)c(OC)c(OC)c2)nc2ccccc12 (centres undefined)	Pf apPOL inh 51.2
Cc1ccc2[nH]cc(CCN3CC(C(=O)Nc4cccc(Cl)c4C)CC3=O)c2c1 (centres undefined)	mHTT-CaM PPI inh 55.5
O=C(Nc1c2c(nn1-c1ccc([N+](=O)[O-])cc1)CSC2)c1cc(Cl)ccc1[N+](=O)[O-]	none
Fc1ccc(C2CC(c3ccc(I)cc3)Nc3ncnn32)cc1 (centres undefined)	none
COc1ccc(NC(=O)CCC(=O)N2CCCn3nc(C)cc32)c(OC)c1	none
CCc1cc(C2CCCN2C(=O)c2cc(C(F)(F)F)n(C)n2)on1 (centres undefined)	none
COc1cc(C=Nc2cccc3c(=O)[nH][nH]c(=O)c23)c([N+](=O)[O-])cc1OC	none
COc1ccc(C2/C=C\CN(C(=O)c3ccc(C)cc3)CC(=O)N2Cc2ccc(F)cc2)cc1 (centres undefined)	mHTT-CaM PPI inh 74.7
CC1C(=O)N(Cc2cn(Cc3ccco3)nn2)CCS(=O)(=O)N1Cc1ccc(-c2ccccc2Cl)cc1 (centres undefined)	mHTT-CaM PPI inh 76.8
O=C(c1cccc(F)c1)N1CCN(c2ccc([N+](=O)[O-])c(NCc3ccco3)c2)CC1	none
O=C(c1cccc([N+](=O)[O-])c1)N1N=C2CCCCC2C1(O)C(F)(F)F (centres undefined)	none
O=[N+]([O-])c1c(Nc2cccc(C(F)(F)F)c2)c2nonc2c2nonc12	none
Cc1ccc2nc(C)cc(C(=O)Nc3cccc(F)c3)c2c1	none
Oc1ccc(N=Cc2ccc(Br)cc2)cc1	mHTT-CaM PPI inh 64
CC(C)(C)OC(=O)NC(CO)CC1CCC1 (centres undefined)	none
CCOc1ccccc1NC(=O)c1c(NCc2ccccn2)sc2c1CCC2	mHTT-CaM PPI inh 58.0
COc1cccc(CNC(=O)CN(C)S(=O)(=O)c2ccc3[nH]c4c(c3c2)CCCC4)c1	none
COc1cccc(C2=N/C(=C\c3ccc(C)cc3)C(=O)O2)c1	none
O=C(O)CSc1nnc2n1-c1ccc(Cl)cc1NN2	Pf apPOL inh 76 (no result: mHTT-CaM PPI inh)
CCNc1nccc(N2CCC(CC(=O)N3CCC(COC)CC3)CC2)n1	none
COCCNC(=O)C1(C)CCC(=O)N1CCc1c[nH]c2ccccc12 (centres undefined)	none
O=C(NCc1ccccc1)N1CCC2(CC1)Nc1ccccc1-n1cccc12	mHTT-CaM PPI inh 71
CCC(=O)NC(c1ccccc1OC)c1ccc2cccnc2c1O (centres undefined)	mHTT-CaM PPI inh 100
Cc1nn(C(=O)CCN2C(=O)c3ccccc3C2=O)c(C)c1Br	Pf apPOL inh 71
Cc1oc(C(=O)O)cc1COc1ccc2c(C)c(C)c(=O)oc2c1	none
CCCC(=O)Nc1ccc2c(c1)N(C(C)=O)CCC2	none
CCN(CC)c1ccc(NC(=O)c2ccc(OC)cc2OC)cc1	mHTT-CaM PPI inh 67
CCC(Sc1nc2n[nH]c(C)c2c(=N)n1-c1ccc(C)cc1)C(=O)N1CCCC1 (centres undefined)	mHTT-CaM PPI inh 54
Cc1ccccc1CC(=O)N1CCN(c2cc(-c3cccnc3)[nH]n2)CC1	none
Cc1cccc(-c2nc(CC(=O)N3CCCC3)cs2)c1	none
CN(C)C(=O)CN1C(=O)CCSc2ccccc21	none
O=C(O)/C=C/c1cccc(N=Cc2ccc(N3CCOCC3)cc2)c1	none
Cc1ccc(I)cc1[N+](=O)[O-]	none (no result: mHTT-CaM PPI inh)
CC(C)n1cc(C2=CCN(C(=O)Nc3ccc(Cl)cc3)CC2)c2cccnc21	none
O=C(Nc1ccc(Cl)cc1F)N1CC2CC(NS(=O)(=O)c3cccs3)C1C2 (centres undefined)	none
CCc1ccc(C(c2ccc(CC)o2)c2cc3c(cc2[N+](=O)[O-])OCO3)o1	mHTT-CaM PPI inh 84
COc1cccc(CNC(=O)c2cn3cc(Cl)ccc3n2)c1	none
COc1ccc(Br)cc1C(=O)Nc1ccc2c(c1)C(=O)N(C)C2=O	none
Cc1noc(C)c1-n1sc(=O)n(-c2ccc(F)cc2)c1=O	Pf apPOL inh 73 (no result: mHTT-CaM PPI inh)
O=C1c2cccnc2C(=O)N1c1ccc(-c2ccc([N+](=O)[O-])cc2)cc1	none
O=C(O)c1ccc(N=Cc2nc(-c3ccccc3)oc2O)cc1	none
Cc1c(Cl)cccc1S(=O)(=O)N1CCCC(C)(C(=O)NCc2ccccc2)C1 (centres undefined)	mHTT-CaM PPI inh 65
O=C1CC2(CCN(C(=O)Cc3cccs3)CC2)Oc2ccccc21	none
CN(C)Cc1c(O)ccc2c(=O)c(-c3ccc(Br)cc3)c(C(F)(F)F)oc12	none
O=C1CCCC1C(Nc1ccc(I)cc1)c1ccccc1 (centres undefined)	none
COc1cccc(CC(=O)N2CCc3c(c(C(=O)NCc4ccc(F)cc4)nn3C)C2)c1	mHTT-CaM PPI inh 69
Cc1ccc2ccccc2c1C[N+](C)(C)CC#Cc1ccccc1	mHTT-CaM PPI inh 77 (no result: Pf apPOL inh)
Cc1ccccc1NC(=O)CCC(=O)N1CCCn2nc(-c3cccn3C)cc21	none
Cc1ccc(CNC(=O)C2CCCN(C(=O)c3cccc(C(F)(F)F)c3)C2)cc1 (centres undefined)	none
COC(=O)c1ccc(C(=O)NCC#CCN2CCc3ccccc3C2)cc1	none
O=C(NCCC1=CCCCC1)C(=O)NC1CCCCC1	none
COc1ccccc1CN1COc2ccc3c(c2C1)OC(=Cc1ccco1)C3=O	none
Cc1ccccc1C(=O)N1CCC(c2nc(-c3ccc(C(=O)NC4CC4)cc3)no2)CC1	none
CC[N+]1(CC(O)COc2ccc(C(C)(C)CC(C)(C)C)cc2)CCCC1 (centres undefined)	mHTT-CaM PPI inh 84
Cc1ccc(-c2nnc(N3CCC(C(=O)NCc4ccccc4)CC3)o2)cc1	none
CCC(CC)N1CCN(C(=O)c2ccc3[nH]c4c(c3c2)CN(C(C)=O)CC4)CC1	none
CS(=O)(=O)Oc1ccc(C=Nc2cccc(C(F)(F)F)c2)cc1	none (no result: Pf apPOL inh)
CC1CCN(c2ccc(-c3noc(CN4CCCC(C)C4)n3)cn2)CC1 (centres undefined)	none
CC(C)Cn1c(=O)c(N2CCN(C(=O)c3c[nH]c4ccccc34)CC2)nc2ccncc21	none
O=C(NCc1ccccc1Br)C1CCN(c2nnc(-c3ccccc3)o2)CC1	none
COc1ccc(NS(=O)(=O)C2CCS(=O)(=O)C2)cc1 (centres undefined)	Pf apPOL inh 99.8
COc1ccc(Cl)cc1CN1CCN(c2ccc(N3C(=O)COCC3=O)cc2[N+](=O)[O-])CC1	mHTT-CaM PPI inh 79
Cc1ccc(C)c(N2CCN(C(=O)CCCN3C(=O)CCn4nc(C)cc43)CC2)c1	none
CC(=O)N1CCN(C(C(=O)Nc2ccc(F)cc2F)C2CCCC2)CC1 (centres undefined)	none
COc1cc(CNC(=O)c2cc3c(s2)CN(C(C)C)C3)cc(OC)c1	none
CN(C)c1ccc(-c2noc(-c3ccc(Br)cc3)n2)cc1	mHTT-CaM PPI inh 79
CCN(CC)CCCNC(=O)C1CC(c2cccc(OC)c2)=NO1 (centres undefined)	none
